Assay outcomes as filed in PubChem.
Sampled rows, rich in hits. Any-hit rate of the full collection: about 0.9%.
PfHsp40 yeast = rescue of PfHsp40-mediated yeast toxicity; S. cerevisiae expressing PfHsp40, growth rescue, ATP luminescence; growth rescue, % at 12.5 µM; actives 0.68% (n = 340,000); AID 504582; in the data active means growth rescue above about 28%, passing the limit was not always enough; inconclusive means no clear call, values can overlap the other calls;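 further: yeast W303a lacking pdr1 and pdr3 grown in galactose medium; growth measured after three days at 30 °C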
Sa ugtP lethal = growth inhibition of S. aureus ugtP deletion strain | S. aureus RN4220 ugtP deletion, OD600 growth, 16 h | growth inhibition, % (test concentration not listed) | actives 0.54% (n = 330,000); in the data active means growth inhibition above about 68%;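 further: plate controls were untreated wells for no effect and antibiotic for full effect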
Mtb betalactam = beta-lactam sensitization of Mtb H37Rv; M. tuberculosis H37Rv growth with meropenem, percent inhibition; inhibition, % at 25 µM; actives 0.27% (n = 330,000); AID 434955; call rule not given here;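 further: growth measured after seven days incubation then overnight dye step; 0% = bacteria only wells and 100% = bacteria with antibiotic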
RN4220 kill = kills Staphylococcus aureus RN4220 | inhibition, % (concentration not given with the values) | actives 0.33% (n = 330,000) | S. aureus RN4220 growth, OD600, 16 h; in the data active means inhibition above about 85%;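 further: plate controls were untreated cells for no effect and reference antibiotic for full effect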
Mtb BioA inh = inhibitors of Mycobacterium tuberculosis BioA enzyme; purified M. tuberculosis BioA enzyme, plate reader; inhibition, % at 9.99 µM; actives 0.096% (n = 360,000); AID 602481; in the data active means inhibition above about 40%; inconclusive means no clear call, values can overlap the other calls
The depositor's hits bear a star; ! = not active in a repeat.

O=C(Nc1cccc(C(F)(F)F)c1)c1cccnc1NCCc1ccccc1 was read as PfHsp40 yeast 389.2*, Sa ugtP lethal 3.6, Mtb betalactam 90.7 and RN4220 kill 0.6.
Screening CN(C)c1ccc(C=Cc2cc[n+](C)c3ccccc23)cc1 returned Sa ugtP lethal 92.6* and RN4220 kill 94.7*.
For Nc1ccc(C(=O)OCC(=O)N2CCOCC2)cc1[N+](=O)[O-] the results were PfHsp40 yeast 47.4*, Sa ugtP lethal -7.9, Mtb betalactam -1.4 and RN4220 kill 2.4.
CN1C(=O)C(=Cc2c(OCc3cnc(Cl)s3)ccc3ccccc23)C(=O)N(C)C1=O was read as PfHsp40 yeast 125.2*, Sa ugtP lethal 18.2, Mtb betalactam 12.1 and RN4220 kill 2.9.
For CC(C)(C)C1CCC(=O)N(C(CC#N)Cc2ccccc2)CC1 (stereo not given) the results were Sa ugtP lethal 2.3 and RN4220 kill -1.1.
For COC(=O)C1=C(c2ccccc2OCc2ccccc2)CC2CCC1N2C(=O)NCc1cccc(C(F)(F)F)c1 (stereo not given) the results were Sa ugtP lethal 10.9 and RN4220 kill -11.6.
OCCC#Cc1c(-c2ccsc2)sc2ccccc12 was read as PfHsp40 yeast 55.9*, Sa ugtP lethal 13.0, Mtb betalactam 9.3, RN4220 kill -2.5 and Mtb BioA inh -1.2.
For O=c1[nH]cc(F)c(=O)[nH]1 the results were PfHsp40 yeast 256.2*!, Mtb betalactam 100.1 and Mtb BioA inh 1.1.
Screening CCOC(=O)N1CCN(CCC(=O)Nc2cc([N+](=O)[O-])ccc2OC)CC1 returned PfHsp40 yeast -0.3, Sa ugtP lethal 9.1, Mtb betalactam -14.1 and RN4220 kill 4.7.
Cc1ccc(C(C)C)c(OCc2nn(CC(=O)c3ccc(Cl)cc3)c3[n+]2CCCCC3)c1 was read as PfHsp40 yeast 0.1, Sa ugtP lethal 99.4*, Mtb betalactam 100.2 and RN4220 kill 100.5*.
For N=C1CCCN1CC(=O)c1ccc(Br)cc1 the results were PfHsp40 yeast 45.6*, Sa ugtP lethal 2.6, Mtb betalactam 8.3 and RN4220 kill 0.7.
`c1cc2cc(-c3c(-c4ccc5c(c4)OCO5)noc3-c3ccsc3)ccc2[nH]1` gave PfHsp40 yeast -0.8, Mtb betalactam -17.9 and Mtb BioA inh -0.1.
CN1c2ccc(-c3cccc(F)c3)cc2[C@@H]2[C@@H](CCN2C(=O)C2CC2)[C@H]1CO was read as Mtb BioA inh 31.3.
Screening CC=CC=CC(=O)Nc1cccc(C2=NOC3(C2)CC(C(N)=O)N(C(=O)CCCCC)C3)c1 (stereo not given) returned Sa ugtP lethal -9.8 and RN4220 kill 3.2.
For COc1cccc(C(=O)N/N=C(/c2ccccc2)c2ccccn2)c1 the results were PfHsp40 yeast 323.6*, Mtb betalactam 98.0 and Mtb BioA inh 0.4.
For O=[N+]([O-])c1ccc(NN=Cc2c[nH]c3ccccc23)c(S(=O)(=O)Nc2ccc(Cl)cc2)c1 the results were Sa ugtP lethal 99.2* and RN4220 kill 80.7.
`COc1ccc(C(=O)Oc2c(C)occc2=O)cc1OC` gave PfHsp40 yeast -1.1, Sa ugtP lethal 10.1, Mtb betalactam -10.8, RN4220 kill -0.4 and Mtb BioA inh -2.6.
Clc1ccc(-c2csc(-c3cccnc3)n2)s1 was read as PfHsp40 yeast 29.4*, Sa ugtP lethal -6.1, Mtb betalactam 86.4, RN4220 kill 6.1 and Mtb BioA inh -1.1.
`COc1ccc2c(c1)C(=NO)c1cc(OC)ccc1-2` gave PfHsp40 yeast -0.2, Sa ugtP lethal 99.9*, Mtb betalactam -2.3, RN4220 kill -3.1 and Mtb BioA inh -5.7.
`O=C(NNC(=O)c1cc(Cl)ccc1O)c1ccc(NS(=O)(=O)c2cccs2)cc1` gave PfHsp40 yeast 351.2*, Sa ugtP lethal -5.8, Mtb betalactam 6.2, RN4220 kill 17.0 and Mtb BioA inh -0.7.
For CCOC(=O)c1c(C)[nH]c(N=Nc2cccc(C)c2)c1C the results were PfHsp40 yeast 8.2, Sa ugtP lethal 76.7, Mtb betalactam 62.7, RN4220 kill 3.2 and Mtb BioA inh -0.8.
For O=C(NC1CC1)c1cccc(Oc2ccccc2)c1 the results were PfHsp40 yeast 77.0*, Sa ugtP lethal 11.0, Mtb betalactam 8.0, RN4220 kill 4.8 and Mtb BioA inh -0.1.
Screening CC1(C)c2[nH]c3ccccc3c2CC2C(=O)N(c3ccc(F)cc3F)C(=O)N21 (stereo not given) returned Sa ugtP lethal 0.5 and RN4220 kill 2.2.
For CCc1nnc(NC(=O)C(NC(=O)c2cccc(S(=O)(=O)N3CCOCC3)c2)C(C)C)s1 (stereo not given) the results were Sa ugtP lethal -3.1 and RN4220 kill 2.1.
Screening CNc1ccc(Br)cc(C(=O)/C=C/c2ccc(OC)cc2OC)c1=O returned PfHsp40 yeast 0.0, Sa ugtP lethal 97.7*, Mtb betalactam 4.7, RN4220 kill -7.3 and Mtb BioA inh -1.2.
`COC(=O)C1=COC(C)C2CN3CC[C@@]4(C(=O)Nc5ccccc54)C3CC12` (stereo not given in full) gave Sa ugtP lethal 3.8 and RN4220 kill 6.3.
Screening O=C(CCSc1ccc(Cl)cc1)c1ccco1 returned PfHsp40 yeast 0.2, Sa ugtP lethal 83.8*, Mtb betalactam 100.0, RN4220 kill 1.6 and Mtb BioA inh -0.9.
For CC(C)NC(=O)N(C)CC1Oc2c(NC(=O)C3CCCCC3)cccc2C(=O)N(C(C)CO)CC1C (stereo not given) the results were Sa ugtP lethal 0.4 and RN4220 kill 0.0.
`CCCNC(=O)c1ccc2c(=O)c(O)c(-c3ccc(Cl)c([N+](=O)[O-])c3)[nH]c2c1` gave PfHsp40 yeast 209.6*, Mtb betalactam 7.2 and Mtb BioA inh 0.6.
`CCOC(=O)c1c(NS(=O)(=O)c2ccc(Br)cc2)sc2c1CCC2` gave PfHsp40 yeast 0.9, Sa ugtP lethal 98.0*, Mtb betalactam 88.9, RN4220 kill 112.1* and Mtb BioA inh 2.6.
CC[n+]1c(/C=C/C=C/N(C(C)=O)c2ccccc2)sc2ccccc21 was read as PfHsp40 yeast -0.4, Mtb betalactam -11.9 and Mtb BioA inh -10.1.
For Cc1ccc(Oc2nnc(-c3ccccc3)c3ccccc23)cc1 the results were PfHsp40 yeast 6.1, Sa ugtP lethal 89.6*, Mtb betalactam 22.1, RN4220 kill -1.4 and Mtb BioA inh -4.0.
CC1CN(C(C)CO)C(=O)c2cc(NC(=O)CCN3CCOCC3)ccc2OC1CN(C)C(=O)Nc1ccccc1 (stereo not given) was read as Sa ugtP lethal 5.1 and RN4220 kill 4.7.
Screening N#C/C(=C\c1c[nH]c2ccccc12)C(N)=O returned PfHsp40 yeast 0.7, Sa ugtP lethal -0.7, Mtb betalactam 3.3 and RN4220 kill 3.2.
NC(C(=O)NC1C(=O)N2C(C(=O)O)=C(Cl)CSC12)c1ccccc1 (stereo not given) was read as Sa ugtP lethal 100.2* and RN4220 kill 100.5*.
`O=C(O)c1cn(-c2ccc(F)cc2)c2cc(Cl)c(F)cc2c1=O` gave PfHsp40 yeast 1.7, Sa ugtP lethal 97.4*, Mtb betalactam 57.1, RN4220 kill 47.9 and Mtb BioA inh -1.0.
